Each structure is given as a SMILES string. Activity calls are given as the source filed them. Entries that show only a call come without a potency. Calls come from the whole dose curve; as a rule, active = well fitted curve in the direction sought with a large enough effect; inconclusive = small, poorly fitted or top-dose-only effect, or effect the other way, or another doubt; inactive = no such curve, though single readings can be large or run the other way.

The nature of the assay: qHTS of Nrf2 Activators: LOPAC Validation (AID 624149). As to conditions: Nrf2/ARE reporter cell assay; series mostly up to 46.1 µM. In short, it runs like this: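 AREc32_Fluc cells, 1000/well, OPTI-MEM + 5% FBS, o/n 37 deg C 5% CO2; compound pin-transfer, 24 hr 37 deg C; Steady-Glo 30 min RT, luminescence read.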
For `COc1cc2c(cc1O)CC[C@@H]1[C@@H]2CC[C@]2(C)[C@@H](O)CC[C@@H]12`, the Potency result was “inactive”.
The value for `CNCCC(Oc1ccccc1C)c1ccccc1` (configuration not stated) was “inactive”; that for `CC(C)COC(=O)OCN1C(=O)CN(CCN2CC(=O)N(COC(=O)OCC(C)C)C(=O)C2)CC1=O` was “inactive”; that for `COC(=O)[C@H]1[C@H]2C[C@H]3c4[nH]c5ccccc5c4CCN3C[C@H]2CC[C@@H]1O` was “inactive”.
Consider `CC[C@H](C)C(=O)O[C@H]1CCC=C2C=C[C@H](C)[C@H](CC[C@@H]3C[C@@H](O)CC(=O)O3)[C@H]21`, for which the Potency entry was “inactive”.
As to `C[C@]12CC[C@@H]3c4ccc(O)cc4CC[C@H]3[C@@H]1CC[C@@H]2O`, the Potency result is “inactive”.
The value for `CC(CCc1ccccc1)NCC(O)c1ccc(O)c(C(N)=O)c1` (configuration not stated) was “inactive”.

These data come from PubChem BioAssay (NCATS).
